CHX counter – counter-screen for Shiga toxin inhibitors: cycloheximide protein synthesis inhibition. cell reporter, cycloheximide protein synthesis inhibition counterscreen. max response, %. 300,000 tested, 12% active; in the data active = max response mostly above about 13%, no sharp cut-off; inactive = mostly below about 14%; note: read at 38.3 µM for the half of the compounds with a filed dose; 0% is about no effect
HCV inh – blocks hepatitis C virus; Huh7.5.1 HCVcc-Cre infection, luciferase reporter, 44 h; Potency, µM (doses to about 41.8 µM), without a hit: top-dose activity change, negative = inhibition, hits mostly inhibitors; 340,000 tested, 3.4% active; note: potency is the fitted concentration of half-maximal effect; % is set by controls: 0 for no effect and ±100 for the full control effect
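1,000 cells/well; 4 h culture; + compound; + HCVcc-Cre (~0.5 moi); 44 h; luciferase substrate, RT 15 min; read 15 sec.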
Pf growth 48h – P. falciparum growth inhibition at 48 hours (one generation); P. falciparum luciferase growth in erythrocytes, 48 h; Potency, µM (highest dose often 28.7 µM), without a hit: at the highest dose activity change, negative = inhibition, hits mostly inhibitors; 310,000 tested, 5.9% active; AID 504832; note: potency is the fitted concentration of half-maximal effect; % is set by controls: 0 for no effect and ±100 for the full control effect
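A one-generation exposure of luciferase-tagged malaria parasites in RPMI 1640/Albumax erythrocyte culture, 37 C and 5% CO2. Inhibition is inferred from decreased luminescence after adding detection reagent.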
Shiga toxin inh – inhibitors of Shiga toxin in Vero cells | Vero cells, Shiga toxin protein synthesis inhibition reporter | inhibition, % at 38.7 µM | 290,000 tested, 9.2% active | AID 2315; in the data active = inhibition mostly above about 28%, no sharp cut-off; inactive = mostly below about 43%; note: 0% is about no effect
HCMV antiviral – blocks human cytomegalovirus replication. activity change, negative = inhibition, % at 57.5 µM. 410,000 tested, 4.5% active. HFF cells, HCMV-luciferase reporter, 72 h; stronger effect = lower value; in the data active = activity change below about -60%; inconclusive = no clear call, values can overlap the other calls; inactive = above about -39%; note: % is set by controls: 0 for no effect and ±100 for the full control effect
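Inhibition of viral replication was scored as loss of reporter luminescence in HFFs infected with HCMV-luciferase (MOI 1 PFU/cell) for 72 h; compounds tested at 2 doses, normalized to buffer and Salinomycin controls.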
Pf growth 96h – P. falciparum growth inhibition at 96 hour, primary screen for plastid delayed-death inhibitors | AID 504834 | P. falciparum luciferase reporter growth, 96 h | 320,000 tested, 6.9% active | Potency, µM (top dose mostly 28.7 µM), inactives show top-dose activity change, negative = inhibition, most hits filed as inhibitors; note: potency is the fitted concentration of half-maximal effect; % is set by controls: 0 for no effect and ±100 for the full control effect
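Two-generation exposure (96 h) targets delayed-death phenotype. Reporter parasites carrying integrated firefly luciferase, in red cells at 2% hematocrit and 0.05% parasitemia final, kept at 37 C, 5% CO2; luminescence loss indicates inhibition.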
An asterisk follows results filed as active; ? = inconclusive; . = no result shown. Most compounds without a hit are left out; they make up all but 21% or so of the library. Unless noted, calls come from the whole dose curve; as a rule, active = well fitted inhibition curve with a large enough effect; inconclusive = small, poorly fitted or top-dose-only effect, or another doubt; inactive = no such curve, though single readings can be large or run the other way.

SMILES | CHX counter | HCV inh | Pf growth 48h | Shiga toxin inh | HCMV antiviral | Pf growth 96h
Cc1ccc([C@@H]2[C@@H]3C(=O)N(c4ccccc4)C(=O)[C@@H]3[C@]3(C)C(=O)N(CC4CC4)CC(=O)N23)o1 | -1.5 | 0.6% | -4.8% | 0.5 | 15.0 | 50.2%
Cc1ccc(O)c(NC(=O)c2ccc3c(c2)C(=O)N(Cc2ccco2)C3=O)c1 | 14.7 | 17.6% | 0.8% | -11.6 | -30.5 | 15.9%
CCOC(=O)N1CCN(Cc2nc(C3CC3)no2)CC1 | -1.8 | 5.1% | 64.9% | 27.6 | 79.2 | 15.3%
COc1ccc(S(=O)(=O)N2CCN(C(c3ccccc3)c3ccccc3)CC2)cc1NC(C)=O | 1.4 | 3.16µM* | ? | -28.4 | 25.7 | ?
Fc1ccc(-n2nnc(-c3cccnc3Cl)n2)cc1 | 54.1* | 12.3% | 386.1% | 88.8* | 0.3 | 193.8%
C=C1C(=O)O[C@H]2[C@H]1[C@@H](O)CC(=C)[C@@H]1CC(=O)[C@@H](C)[C@H]21 | 31.7* | ? | ? | 36.0* | . | ?
c1ccc(NNC2=NCCCCC2)cc1 | 16.6 | -7.2% | 33.7% | 3.6 | -35.4 | 36.8%
COc1cccc(/C=N/N2CCN(c3ccc(Cl)cc3)CC2)c1OC | -3.2 | ? | -3.7% | -6.1 | -69.2* | ?
CC(C)[C@H](N[C@@H](C)c1ccccc1)c1c(O)ccc2ccccc12 | 4.5 | 12.1% | 2.94µM* | 9.7 | 8.5 | ?
O=C(NC1CCCc2c1cnn2-c1ccccc1F)c1ccccc1N1CCOCC1 (stereo not drawn) | 10.4 | -7.3% | ? | 22.1 | -34.0 | -17.3%
O=C(CN1C(=O)C(=O)N(Cc2ccco2)C1=O)NC1CCCCC1 | -1.8 | 20.7% | 13.3% | -13.3 | -15.8 | -2.0%
COc1ccc(N(C)S(=O)(=O)c2cccc(C(=O)Nc3cc(OC)ccc3OC)c2)cc1 | -4.0 | 10µM* | ? | -9.0 | -22.6 | ?
Cc1ccc(OCc2nc(C#N)c(NCCc3ccccc3)o2)cc1 | . | . | . | . | -3.6 | .
COC(=O)C1=C(C)NC(=O)NC1c1cn(-c2ccccc2)nc1-c1ccc(OC)c(Cl)c1 (stereo not drawn) | . | . | . | . | 36.5 | .
Cc1c2c(c(O)c3c(O)cccc13)C(=O)O[C@H]2C1C(N(C)C)C(O)=C(C(N)=O)C(=O)[C@H]1O (stereo partly drawn) | -9.0 | . | . | 11.4 | . | .
CC[n+]1c(/C=C/C=C/c2ccc(N(C)C)cc2)sc2ccccc21 | -3.2 | 2.82µM* | -10.6% | -3.8 | -110.4* | 4.6%
Cc1ccc(OCC(=O)Nc2ccc3c(c2)nc(CCN2CCN(C)CC2)n3C)cc1 | -2.4 | -17.2% | ? | -8.9 | -22.2 | ?
O=[N+]([O-])c1ccc(Sc2ccncn2)c([N+](=O)[O-])c1 | . | . | . | . | -86.3* | .
ON=C1CCCCCCCC1 | . | 19.7% | . | . | -13.3 | .
N#Cc1ccc(C(=O)Nc2cccc(NC(=O)c3ccco3)c2)c(F)c1 | 4.8 | ? | ? | 5.3 | -73.9* | -0.1%
CCCc1cc(C(=O)NCc2cccnc2)no1 | -1.1 | 12.0% | . | 1.1 | 45.4 | -8.0%
CC(Oc1ccccc1Cl)C(=O)Nc1ccc(S(=O)(=O)N2CCCC2)cc1 (stereo not drawn) | . | ? | 13.1µM* | . | -7.9 | 23.7%
O=C(NC(=O)c1cccc(F)c1)Nc1ccc(-c2cc(C(F)(F)F)nn2-c2ccccc2)cc1 | . | . | . | . | 1.5 | .
COc1ccc(NC(=O)Nc2ccc3c(c2)C(=O)N([C@@H](C)CO)C[C@@H](C)[C@@H](CN(C)S(=O)(=O)c2cn(C)cn2)O3)cc1 | . | 28.4% | . | . | 24.7 | .
CCc1cccc2c(C(=O)C(NCCCOC)c3ccccc3)c[nH]c12 (stereo not drawn) | 10.0 | 11.2µM* | ? | 33.7 | 7.6 | -27.1%
SMILES | CHX counter | HCV inh | Pf growth 48h | Shiga toxin inh | HCMV antiviral | Pf growth 96h
COc1ccc(CNC(=O)c2csc3c2CCCC3)cc1 | . | -4.2% | -4.2% | . | 6.5 | -20.4%
c1ccc(COC[C@@H]2CO2)cc1 | -0.9 | . | . | 5.0 | . | .
COc1ccc(-c2noc(C3CCCN(C(=O)c4cccc(C)c4)C3)n2)cc1 (stereo not drawn) | -3.3 | ? | -14.7% | . | -30.0 | 34.0%
C/C(=N\Nc1ccc([N+](=O)[O-])cc1)c1ccc2c(c1)OCO2 | 30.0* | -20.3% | 92.0% | 80.5* | 35.4 | 119.4%
CCC(C)c1ccc(NC(=O)c2ccco2)cc1 (stereo not drawn) | 25.7* | 0.2% | 153.9% | 40.0 | -26.1 | ?
O=C(N/N=C/c1ccc(N2CCCCC2)o1)c1ccccc1 | 37.1* | -6.1% | ? | 75.5* | 23.6 | ?
COCCCn1[nH]c2c3c(ccc2c1=O)C(=O)c1ccccc1C3=O | 34.0 | ? | 11.7µM* | 51.5 | ? | .
CN(C)c1cc[n+](/C(C(=S)Nc2ccc(SC(F)F)cc2)=C(/[O-])c2ccccc2)cc1 | 9.4 | -22.1% | 4.65µM* | 19.2 | ? | 2.08µM*
Cc1c(-c2ccccc2)oc2c(C(=O)N3CCN(c4ccc([N+](=O)[O-])cc4)CC3)cccc2c1=O | 7.1 | -26.8% | ? | -3.6 | -60.5* | ?
Cc1ccc(Nc2ncnc3sccc23)c(C)c1 | 15.0* | 2.1% | 22.5% | 62.1* | -5.3 | 53.0%
COc1cccc(CN2CCNC(=O)C2CC(=O)NCCn2ccc3ccccc32)c1OC (stereo not drawn) | 8.2 | -20.5% | 11.7µM* | -11.4 | 17.7 | ?
O=C(CN1C(=O)C2(SCC(=O)N2c2ccc(F)c(F)c2)c2ccccc21)Nc1ccccc1F (stereo not drawn) | . | . | . | . | 34.7 | .
CC(=O)Oc1ccc(C2OC(=O)c3ccccc3N2C(C)=O)cc1 (stereo not drawn) | -0.8 | 13.3% | . | -12.3 | 17.0 | -8.2%
O=C(CC1Sc2ncnn2C1=O)Nc1ccc(Br)cc1 (stereo not drawn) | -2.5 | -5.2% | 2.5% | -2.6 | -18.4 | 10.4µM*
COc1ccc(N(C)S(=O)(=O)c2cccc(C(=O)Nc3ccc(-n4cnnn4)cc3)c2)cc1 | -2.8 | ? | 10.4µM* | -16.5 | ? | ?
COc1ccc(C2=C(C)C(N3CCC(C(=O)Nc4cc(C)ccc4C)CC3)=NS2(=O)=O)cc1 | . | . | . | . | 5.9 | .
CCOC(=O)Cc1ccc(NC(=O)Nc2cc3c(cc2N2CCCCC2)n(C)c(=O)n3C)cc1 | . | . | . | . | 10.5 | .
COc1ccccc1N(CC(=O)N/N=C/c1ccc(OCC(=O)NCc2ccco2)cc1)S(=O)(=O)c1ccc(C)cc1 | -1.7 | 5.01µM* | . | -15.3 | . | ?
CC(C)CCNC(=O)C(=O)Nc1cc2c3c(c1)CCC(=O)N3CCC2 | -0.7 | -18.4% | -5.0% | -8.4 | 58.4 | ?
O=C(/C(C=Nc1cc2c(oc1=O)CCCC2=O)=C(\O)c1ccccc1)c1ccccc1 | 39.8* | -11.3% | 23.9% | 125.2* | -17.8 | 55.7%
C[C@@H]1C=CCCO[C@]12C(=O)N(CC1CC1)c1cccc(Br)c12 | . | . | . | . | -10.9 | .
O=S(=O)(CCSc1ccccn1)c1nc2ccccc2s1 | 19.6* | ? | ? | -1.8 | -39.1 | 1.65µM*
COc1ccc(-n2nc(C(=O)Nc3ccc(C)cn3)c3c4ccccc4n(C)c3c2=O)cc1 | . | . | . | . | 12.4 | .
O=C(NC(=S)Nc1ccccc1[N+](=O)[O-])c1ccco1 | 22.3* | -15.5% | 33.4% | 62.9 | -27.5 | ?

Bioassay records from PubChem BioAssay.
